KB-3-1 tox: kills parental KB-3-1 adenocarcinoma cells; KB-3-1 viability, CellTiter-Glo ATP luminescence, 72 h; Potency, µM (titrated, usually from 46.1 µM), usual class: cytotoxic; hit rate 1.4% among 400,000; AID 1347075; also: nearly all actives have a fitted effect of over 60% in size
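Parental KB-3-1 adenocarcinoma cells in phenol-red-free DMEM with 10% FBS were pin-treated with compounds at several concentrations, incubated 72 h at 37 °C, and viability read by CellTiter-Glo luminescence; concentration-effect curves were fitted after normalization.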
KB-V1 cytotox: kills drug-selected multidrug resistant KB-V1 cells; KB-V1 MDR cells viability, CellTiter-Glo, 72 h; hit rate 3.4% among 400,000; Potency, µM (titrated, usually from 46.1 µM), actives largely listed as cytotoxic; also: nearly all actives have a fitted effect of over 60% in size
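KB-V1 MDR subline cells in DMEM (phenol-red free, 10% FBS) exposed to compounds in qHTS concentration series for 72 h at 37 degrees C. Viability read by CellTiter-Glo luminescence; concentration-effect curves fitted after normalization and correction.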
IL-1B inflam inh: blocks inflammasome-driven IL-1 beta release. activity change, % at 57.5 µM. hit rate 4.7% among 360,000. THP-1 LPS/ATP IL-1B secretion, AlphaLISA, 16 h; active compounds read low. AID 743279; in the data active = activity change below about -50%; inconclusive = mostly about -30% to -49%
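THP-1 cells pretreated 1 hr with compounds (up to 57.5 uM final), then stimulated with LPS (250 ng/mL final) plus ATP (1.25 mM final); secreted IL-1B measured by AlphaLISA after 16 hr, decreased signal indicating inhibition.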
SW480 rerep: induces DNA re-replication in SW480 colon adenocarcinoma cells; hit rate 1.8% among 340,000; SW480 DNA re-replication, Hoechst DNA content imaging, 48 h; Potency, µM (doses to about 46.1 µM), usual class: activators; also: nearly all actives have a fitted effect of over 55% in size
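250 cells/well; 23 nL cpd via pin tool; 48 hr, 37 C, 5% CO2; Hoechst 40 min; imager read of total nuclear intensity, ex 405/em 500-530 nm.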
MCF10A rereplic: DNA re-replication induction in MCF 10a cells; MCF 10A DNA re-replication, Hoechst nuclear intensity, 48 h; Potency, µM (highest dose often 46.1 µM), actives largely listed as activators; hit rate 2.9% among 350,000; also: nearly all actives have a fitted effect of over 50% in size
Large screens that a line does not name were inactive. Sampled rows, rich in hits. Any-hit rate of the full collection: about 9.9%. Unless noted, calls follow the shape of the dose curve; as a rule, active = well fitted curve in the direction sought with a large enough effect; inconclusive = small, poorly fitted or top-dose-only effect, or another doubt; inactive = no such curve, though single readings can be large; an effect the other way counts as inactive or inconclusive.

O=C(N/N=C/c1ccc(C(F)(F)F)cc1)c1ccncc1	MCF10A rereplic inconclusive
Cc1cccc(N2C(=O)NC(=O)/C(=C\c3cccn3-c3ccc(Cl)cc3)C2=O)c1	KB-3-1 tox inconclusive, KB-V1 cytotox 18.4µM, IL-1B inflam inh -89.8, SW480 rerep inconclusive, MCF10A rereplic inconclusive
CCN(CC)N=O	IL-1B inflam inh -96.7
Cc1ccc(O)c(C(=O)c2cc(C(=O)NCCC(C)C)c(=O)n(CCC(C)C)c2)c1	KB-V1 cytotox inconclusive, IL-1B inflam inh -56.0, SW480 rerep inconclusive, MCF10A rereplic inconclusive
Clc1cccc(CNCCc2c[nH]c3ccccc23)c1	IL-1B inflam inh -91.9, SW480 rerep inconclusive, MCF10A rereplic inconclusive
Cc1ccc2c(c1)C1CN(C)CCC1N2C(=O)c1cn(-c2ccccc2)nc1-c1ccccc1 (stereo not given)	IL-1B inflam inh inconclusive, SW480 rerep inconclusive, MCF10A rereplic 20.6µM
O=C1CC[C@@]2(O)C3Cc4ccc(O)c5c4C2(CCN3CC2CC2)[C@H]1O5 (stereo not given in full)	none (no result: KB-3-1 tox, KB-V1 cytotox, IL-1B inflam inh)
Cc1nc2ccc(Nc3nc4cc(S(=O)(=O)N5CCOCC5)ccc4o3)cc2s1	SW480 rerep 18.4µM, MCF10A rereplic inconclusive
COc1ccc(C2CC(=O)Oc3c2c(=O)oc2ccccc32)c(OC)c1OC (stereo not given)	KB-3-1 tox inconclusive (no result: IL-1B inflam inh, SW480 rerep, MCF10A rereplic)
Cc1cc(C)c(C(=O)CN2CCOCC2)c(C)c1	SW480 rerep 9.2µM, MCF10A rereplic 8.2µM
Cn1c(=O)oc2cc(NC(=O)CCl)ccc21	KB-3-1 tox inconclusive, KB-V1 cytotox inconclusive, IL-1B inflam inh -80.0, SW480 rerep inconclusive
CCOc1cc(CNCCc2c[nH]c3ccccc23)cc(Cl)c1OC	KB-3-1 tox inconclusive, KB-V1 cytotox inconclusive, IL-1B inflam inh -102.7, SW480 rerep inconclusive, MCF10A rereplic inconclusive
COc1ccc(CNCCc2c[nH]c3ccccc23)c(OC)c1OC	IL-1B inflam inh -58.1
c1cc2n(c1)-c1c(ccc3c1OCO3)CNC2c1ccc2c(c1)OCO2 (stereo not given)	KB-3-1 tox inconclusive, KB-V1 cytotox 18.4µM
COC(=O)C1=C(c2cccc(OCc3ccccc3)c2)C[C@@H]2CC[C@H]1N2C(=O)NCc1ccccc1	KB-3-1 tox inconclusive, KB-V1 cytotox inconclusive
Nc1ccc2ccccc2c1	none
CNCC(O)c1cccc(OC(=O)c2ccccc2C)c1 (stereo not given)	none
O=c1c2ccccc2nc(/C=C\c2ccc(F)cc2)n1-c1ccccc1F	KB-3-1 tox inconclusive (no result: IL-1B inflam inh, SW480 rerep, MCF10A rereplic)
CCCCN1C(=O)NC(=O)C2(Cc3c(nc4c(C)cccn4c3=O)N3CCc4ccccc4C32)C1=O (stereo not given)	KB-V1 cytotox 14.6µM, SW480 rerep inconclusive, MCF10A rereplic inconclusive
O=C(COc1ccc(Cl)cc1)N(c1ccccc1Cl)C1CN2CCC1CC2 (stereo not given)	KB-3-1 tox inconclusive, KB-V1 cytotox inconclusive, IL-1B inflam inh -75.0, MCF10A rereplic inconclusive
COc1ccc2c(c1)CCCC2=O	none
CC(=O)N(C1=NCCCS1)c1ccccc1Cl	MCF10A rereplic 0.581µM
COc1ccc(C2NCc3ccc4c(c3-n3cccc32)OCO4)cc1O (stereo not given)	KB-3-1 tox 1.3µM, KB-V1 cytotox inconclusive, SW480 rerep 3.26µM, MCF10A rereplic 4.11µM
Cc1cccc(N2C(=O)NC(=O)/C(=C/c3ccc([N+](=O)[O-])o3)C2=O)c1	none
Cc1cc(C)cc(N2C(=O)NC(=O)/C(=C/c3cccn3-c3ccc(Cl)cc3)C2=O)c1	IL-1B inflam inh -96.2, MCF10A rereplic 16.4µM
C[C@@H]1CN([C@@H](C)CO)C(=O)CCCn2nncc2CO[C@@H]1CN(C)C(=O)Oc1ccccc1	none (no result: SW480 rerep, MCF10A rereplic)
CCC(C(N)=O)N1CCCC1=O (stereo not given)	none (no result: KB-3-1 tox, KB-V1 cytotox, IL-1B inflam inh)
Cc1ccc(C(=O)NC(O)C(Cl)(Cl)Cl)cc1 (stereo not given)	none
O=C(O)c1cc(Oc2ccc(C(F)(F)F)cc2Cl)ccc1[N+](=O)[O-]	none
O=[N+]([O-])c1cc(C(F)(F)F)c(Cl)c([N+](=O)[O-])c1Nc1ncc(C(F)(F)F)cc1Cl	KB-3-1 tox 1.46µM, KB-V1 cytotox inconclusive (no result: IL-1B inflam inh, SW480 rerep, MCF10A rereplic)
COC(=O)C1=C(c2cccc(OCc3ccccc3)c2)C[C@@H]2CC[C@H]1N2C(=O)NCCOc1ccccc1	KB-3-1 tox inconclusive, KB-V1 cytotox inconclusive, MCF10A rereplic 13µM
Cn1c(O)c(/C=N/NC(=O)c2ccncc2)c(=O)n(C)c1=S	SW480 rerep 8.2µM, MCF10A rereplic 9.2µM
COc1ccccc1N1CCN(Cc2cc(C)c(C)cc2O)CC1	KB-V1 cytotox inconclusive, MCF10A rereplic inconclusive
COC(=O)C1=C(c2ccc(OC(F)(F)F)cc2)C[C@@H]2CC[C@H]1N2C(=O)NCCOc1ccccc1Cl	KB-3-1 tox inconclusive, KB-V1 cytotox inconclusive, IL-1B inflam inh -58.4
Oc1ccc(Br)cc1CN1CCN(c2ccccc2)CC1	KB-V1 cytotox 16.4µM
O=C(COc1ccc(Cl)cc1)N(c1ccc(Cl)cc1)C1CN2CCC1CC2 (stereo not given)	KB-3-1 tox inconclusive, IL-1B inflam inh -95.5
C[n+]1c2cc(N)ccc2cc2ccc(N)cc21	KB-3-1 tox 10.3µM, KB-V1 cytotox 16.4µM, IL-1B inflam inh -108.0
COc1ccc(C)cc1NC(=O)c1cccn(Cc2ccccc2Cl)c1=O	none (no result: IL-1B inflam inh, SW480 rerep, MCF10A rereplic)
COc1cc(NC(=O)CN2C3CCC2CC(O)(c2cccnc2)C3)cc(OC)c1 (stereo not given)	none
Cn1c(O)c(/C=N/NC(=O)c2ccncc2)c(=O)[nH]c1=S	SW480 rerep inconclusive
CCn1c(C)[n+](CC(O)COCC2CC=CCC2)c2ccccc21 (stereo not given)	MCF10A rereplic inconclusive
CCCCOc1ccc(Cn2c(=O)oc3ccccc32)cc1	MCF10A rereplic inconclusive
COc1cc(C)c(CN2CCN(c3ccccc3)CC2)cc1C	KB-V1 cytotox 13µM
c1ccc2c(CCNC3CCCCC3)c[nH]c2c1	SW480 rerep 20.6µM
COC(=O)C12CCc3c(ccc4cc(OC)ccc34)C1=CC(=O)C2 (stereo not given)	KB-3-1 tox inconclusive, KB-V1 cytotox 20.6µM
COc1cccc(CNCCc2c[nH]c3ccccc23)c1OC	none
CC(C)C(=O)N1CCC(CN=Cc2c(O)n(C3CCCCC3)c(=O)n(C3CCCCC3)c2=O)CC1	KB-3-1 tox inconclusive, KB-V1 cytotox inconclusive, IL-1B inflam inh inconclusive, MCF10A rereplic inconclusive
CNCC(O)c1cc(OCc2ccccc2)c(OCc2ccccc2)cc1F (stereo not given)	KB-3-1 tox inconclusive, KB-V1 cytotox 18.4µM (no result: IL-1B inflam inh)
CCCN(CC1CC1)CC(O)c1ccccc1 (stereo not given)	none
COC(=O)C1=C(c2cccc(OCc3ccccc3)c2)C[C@@H]2CC[C@H]1N2C(=O)NCCOc1ccccc1Cl	KB-3-1 tox inconclusive, KB-V1 cytotox inconclusive, MCF10A rereplic 2.06µM
O=C(CCNC(=O)N1C[C@H]2C[C@@H](C1)c1cccc(=O)n1C2)Nc1ccc(F)cc1	none

Source: PubChem BioAssay
